Shown are actives, neighbours in structure and some others; about 21% of the full set was active somewhere.
Cycloheximide cs: affects cycloheximide protein synthesis inhibition readout, counter-screen. max response, %. actives 12% (n = 300,000). cell reporter, cycloheximide protein synthesis inhibition counterscreen; in the data active = max response mostly above about 13%, no sharp cut-off; inactive = mostly below about 14%; note: read at 38.3 µM for the half of the compounds with a filed dose
SARS PLP yeast: inhibitors of SARS-CoV papain-like protease in yeast; S. cerevisiae expressing SARS-CoV PLpro, growth rescue; Potency, µM (top dose mostly 32.9 µM), most hits filed as activators; actives 0.19% (n = 330,000); AID 485353; note: nearly all actives have a fitted effect of over 55% in size
NS1 inh: influenza NS1 inhibition. Potency, µM (highest dose often 46.1 µM). actives 0.4% (n = 270,000); note: actives are rising curves; nearly all actives have a fitted effect of over 50% in size
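Read-out: OD600 growth recovery of NS1-expressing budding yeast. Cells grown overnight at 30C in -URA glucose medium, washed, resuspended and diluted 1:100 in 2% galactose assay medium, pH 6.0. Same strain lacking NS1 served as positive control.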
Pf growth 48h: P. falciparum growth inhibition at 48 hours (one generation); P. falciparum luciferase growth in erythrocytes, 48 h; Potency, µM (doses to about 28.7 µM), actives largely listed as inhibitors; actives 5.9% (n = 310,000); AID 504832; active = well fitted inhibition curve with a large enough effect; inconclusive = small, poorly fitted or top-dose-only effect, or another doubt; inactive = no such curve, though single readings can be large or run the other way
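Erythrocytes infected with P. falciparum carrying an integrated firefly luciferase reporter (2% hematocrit, 0.1% parasitemia final) were exposed to compounds in RPMI 1640 with 0.5% Albumax at 37 C, 5% CO2. Growth inhibition was scored as reduced luminescence.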
Shiga toxin inh: blocks Shiga toxin action in Vero cells | AID 2315 | Vero cells, Shiga toxin protein synthesis inhibition reporter | inhibition, % at 38.7 µM | actives 9.2% (n = 290,000); in the data active = inhibition mostly above about 28%, no sharp cut-off; inactive = mostly below about 43%
Pf growth 96h: P. falciparum growth inhibition at 96 hours; AID 504834; actives 6.9% (n = 320,000); Potency, µM (highest dose often 28.7 µM), actives largely listed as inhibitors; P. falciparum luciferase reporter growth, 96 h; active = well fitted inhibition curve with a large enough effect; inconclusive = small, poorly fitted or top-dose-only effect, or another doubt; inactive = no such curve, though single readings can be large or run the other way
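Readout is luminescence from an integrated firefly luciferase in P. falciparum. Red cells, 2% hematocrit and 0.05% parasitemia final, were cultured with compound through two parasite generations (96 hours) at 37 C, 5% CO2.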
A number is an active result. Unless noted, calls come from the whole dose curve.

CC(=O)NC1=NN(C(C)=O)C(C)(CS(=O)(=O)c2ccc3ccccc3c2)S1 (stereo unspecified) was read as Cycloheximide cs inactive, SARS PLP yeast inactive, NS1 inh inactive, Pf growth 48h inactive, Shiga toxin inh inactive and Pf growth 96h inactive.
For Cc1cc(C)c(OCCN2CCOCC2)c(Cl)c1 the results were Cycloheximide cs inactive, SARS PLP yeast inactive, NS1 inh inactive, Pf growth 48h inactive, Shiga toxin inh inactive and Pf growth 96h inactive.
For COC(=O)CCn1[nH]c(=O)c2ccccc2c1=O the results were Cycloheximide cs inactive, SARS PLP yeast inactive, NS1 inh inactive, Pf growth 48h inactive, Shiga toxin inh inactive and Pf growth 96h 9.3µM.
`O=C(Nc1cccc(S(=O)(=O)N2CCCCC2)c1)C1CC1` gave SARS PLP yeast inactive, Pf growth 48h inactive and Pf growth 96h inactive.
For O=C(CCCO)NNc1c2ccccc2nc2ccccc12 the results were Cycloheximide cs inactive, SARS PLP yeast inactive, NS1 inh inactive, Pf growth 48h 1.5µM, Shiga toxin inh inactive and Pf growth 96h 1.3µM.
Screening O=C(CSc1nnc(Cc2ccccc2)o1)N1CCCC1 returned Cycloheximide cs inactive, SARS PLP yeast inactive, NS1 inh inactive, Pf growth 48h inactive, Shiga toxin inh inactive and Pf growth 96h inactive.
For COc1ccc(/C=C2/SC(=S)N(CCCC(=O)Nc3ccc(O)cc3)C2=O)cc1 the results were Cycloheximide cs 51, SARS PLP yeast inactive, NS1 inh inactive, Pf growth 48h inconclusive, Shiga toxin inh 94 and Pf growth 96h inconclusive.
Screening Nc1ccccc1SSc1ccccc1N returned Cycloheximide cs 69.0, SARS PLP yeast inactive, NS1 inh inactive, Pf growth 48h inconclusive, Shiga toxin inh 127.5 and Pf growth 96h inconclusive.
`CCOC(=O)c1cc(CC)sc1NC(=O)CN1CCN(C(=O)c2ccco2)CC1` gave Cycloheximide cs inactive, SARS PLP yeast inactive, NS1 inh inactive, Pf growth 48h inconclusive, Shiga toxin inh inactive and Pf growth 96h inactive.
For CCCCNC(=O)CS(=O)Cc1nc(-c2ccc(C)cc2)oc1C (stereo unspecified) the results were Cycloheximide cs inactive, SARS PLP yeast inactive, NS1 inh inconclusive, Shiga toxin inh inactive and Pf growth 96h inactive.
Screening CCn1c(=NC(=O)COc2ccccc2)sc2cccc(F)c21 returned Cycloheximide cs inactive, SARS PLP yeast inactive, NS1 inh inactive, Pf growth 48h inactive, Shiga toxin inh inactive and Pf growth 96h inactive.
Screening COc1ccc(C(CNC(=O)CCNC(=O)c2ccccc2OC)N2CCCC2)cc1 (stereo unspecified) returned SARS PLP yeast inactive, Pf growth 48h inconclusive and Pf growth 96h 12µM.
O=C(NNC(=O)C1CC1)c1cc(Br)c(Br)s1 was read as SARS PLP yeast inactive.
O=C(NCCN1CCOCC1)c1ccc(-c2ccccc2)cc1 was read as Cycloheximide cs 25, SARS PLP yeast inactive, NS1 inh inactive, Pf growth 48h inactive, Shiga toxin inh inactive and Pf growth 96h inactive.
Screening Cc1ccc(S(=O)(=O)N2CCN(CC(=O)N/N=C\c3ccc(O)c(O)c3)CC2)cc1 returned Cycloheximide cs inactive, SARS PLP yeast inactive, NS1 inh inactive, Pf growth 48h inactive, Shiga toxin inh inactive and Pf growth 96h inactive.
For Cc1ccccc1NC(=O)Cc1nc(COC(=O)c2ccc(Cl)nc2)cs1 the results were SARS PLP yeast inactive, Pf growth 48h inconclusive and Pf growth 96h inconclusive.
For O=C(CCn1cnc2ccccc21)N/N=C/c1ccccc1O the results were Cycloheximide cs 24, SARS PLP yeast inactive, NS1 inh inactive, Pf growth 48h inconclusive, Shiga toxin inh 60 and Pf growth 96h inactive.
For CCOC(=O)c1c(NC(=O)c2ccco2)sc2c1CCCC2 the results were Cycloheximide cs inactive, SARS PLP yeast inactive, NS1 inh inactive, Pf growth 48h inactive and Shiga toxin inh inactive.
For O=C(CNC(=O)c1ccccc1F)NCCc1ccc(Cl)cc1Cl the results were Cycloheximide cs inactive, SARS PLP yeast inactive, NS1 inh inactive, Pf growth 48h inactive, Shiga toxin inh inactive and Pf growth 96h inactive.
Screening O=C(Nc1ccc(S(=O)(=O)N2CCOCC2)cc1)c1ccccc1 returned Cycloheximide cs inactive, SARS PLP yeast inactive, NS1 inh inactive, Pf growth 48h inactive, Shiga toxin inh inactive and Pf growth 96h inactive.
Screening CCOC(=O)c1snc(C(=O)NC2CCCCC2)c1N returned Cycloheximide cs 24, SARS PLP yeast inactive, NS1 inh inactive, Pf growth 48h inactive and Shiga toxin inh 161.
For CC(=O)Nc1cc(CN2CCCCC2)c(O)c2ncccc12 the results were NS1 inh inactive.
N#CC1=C(N)C(C#N)(C#N)[C@H](c2ccncc2)[C@H]2CN(C(=O)OCc3ccccc3)CC=C12 was read as Cycloheximide cs inactive, SARS PLP yeast inactive, NS1 inh inactive, Pf growth 48h 10µM, Shiga toxin inh inactive and Pf growth 96h inconclusive.
`N#C/C(=C\c1ccc2c(c1)OCCO2)C(=O)Nc1ccc(C(=O)O)cc1` gave Cycloheximide cs 78, SARS PLP yeast inactive, NS1 inh inactive, Pf growth 48h inactive, Shiga toxin inh 113 and Pf growth 96h inactive.
Cc1ccc(OCc2nnc(SCC(=O)Nc3cccc4ccccc34)n2-c2ccccc2)cc1 was read as Cycloheximide cs inactive, SARS PLP yeast inactive, NS1 inh inconclusive, Pf growth 48h inconclusive, Shiga toxin inh inactive and Pf growth 96h 13µM.
`CCn1c(SCc2nc(-c3ccc(OC)c(OC)c3)no2)nnc1-c1cccs1` gave Cycloheximide cs 15, SARS PLP yeast inactive, NS1 inh inactive, Pf growth 48h inconclusive, Shiga toxin inh inactive and Pf growth 96h inconclusive.
COCCN(Cc1ccco1)C(=O)C1CCCN(c2ncnc3c2nc2n3CCCCC2)C1 (stereo unspecified) was read as Cycloheximide cs inactive, SARS PLP yeast inactive, NS1 inh inactive, Pf growth 48h inconclusive, Shiga toxin inh inactive and Pf growth 96h 4.15µM.
CCCN(CCC)S(=O)(=O)c1cccc(-c2csc(C)n2)c1 was read as Cycloheximide cs inactive, SARS PLP yeast inactive, NS1 inh inactive, Pf growth 48h 10µM, Shiga toxin inh inactive and Pf growth 96h inconclusive.
`Cc1nc2ccccn2c1C(=O)N/N=C/c1ccc(F)cc1` gave Cycloheximide cs inactive, SARS PLP yeast inactive, NS1 inh inactive, Pf growth 48h inactive, Shiga toxin inh inactive and Pf growth 96h inconclusive.
For CC(=O)Nc1ccc(S(=O)(=O)N(C)CC(=O)OCCOc2cccc(C)c2)cc1 the results were Cycloheximide cs inactive, SARS PLP yeast inactive, NS1 inh inactive, Pf growth 48h inactive, Shiga toxin inh inactive and Pf growth 96h inactive.
COCCn1cnc2c1c(=O)n(CC#N)c(=O)n2Cc1ccccc1 was read as Cycloheximide cs inactive, SARS PLP yeast inactive, NS1 inh inactive, Pf growth 48h inactive, Shiga toxin inh inactive and Pf growth 96h inconclusive.
Screening CCCNC(=S)NCCN1CCCCC1 returned Cycloheximide cs inactive, SARS PLP yeast inactive, NS1 inh inactive, Pf growth 48h inactive, Shiga toxin inh inactive and Pf growth 96h inactive.
Screening CN1C(c2ccccc2)CC(=NO)CC1c1ccccc1 (stereo unspecified) returned Cycloheximide cs inactive, SARS PLP yeast inactive, NS1 inh inactive, Pf growth 48h inactive, Shiga toxin inh inactive and Pf growth 96h inconclusive.
Screening C#CCn1c(=NC(=O)c2ccc(S(=O)(=O)N3CCc4ccccc4C3)cc2)sc2cc(S(N)(=O)=O)ccc21 returned Cycloheximide cs inactive, SARS PLP yeast inactive, NS1 inh inconclusive, Pf growth 48h inconclusive, Shiga toxin inh inactive and Pf growth 96h 5.2µM.
O=C(COC(=O)c1ccc(Cl)nc1)NCCC1=CCCCC1 was read as Cycloheximide cs inactive, SARS PLP yeast inactive, Pf growth 48h inactive, Shiga toxin inh inactive and Pf growth 96h inactive.

Compound activity (PubChem)
